PubChem BioAssay (NCATS)
Results filed as inconclusive are left out. Calls of active or inactive are those of the source. Calls follow the shape of the dose curve; as a rule, active = well fitted curve in the direction sought with a large enough effect; inconclusive = small, poorly fitted or top-dose-only effect, or another doubt; inactive = no such curve, though single readings can be large; an effect the other way counts as inactive or inconclusive.

What was measured:
[1] = qHTS of pediatric cancer cell lines to identify multiple opportunities for drug repurposing: Primary screen for Rh41 cells (AID 1347108); also: nearly all actives have a fitted effect of over 70% in size
In short: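 Quantitative HTS format: each compound titrated (MIPE 11 points from 0.78 nM, NPC 8 points from 0.59 nM) onto cells plated 5 hours earlier. After 48 h at 37 degrees C, CellTiter-Glo luminescence was recorded.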

[2] = qHTS of pediatric cancer cell lines to identify multiple opportunities for drug repurposing: Confirmatory screen for A673 cells (AID 1347110);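 also: cells exposed to compound for 48 h before the viability read; nearly all actives have a fitted effect of over 65% in size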
In short: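 A673 cells seeded at 500-1,000 cells/well, rested 5 h, then dosed; primary MIPE 11-point (0.78 nM to 46 µM), NPC (0.59 nM to 46 µM); confirmatory 11-point. CellTiter-Glo luminescence after 48 h.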

[3] = qHTS of pediatric cancer cell lines to identify multiple opportunities for drug repurposing: Confirmatory screen for NB-EBc1 cells (AID 1347115);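 also: cells exposed to compound for 48 h before the viability read; nearly all actives have a fitted effect of over 45% in size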
In short: (§1)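 Cells (500-1,000/well) in growth media were settled 5 h at 37 degrees C, then given compounds for 48 h. Viability was read as CellTiter-Glo luminescence. Primary runs used MIPE at 11 points (0.78 nM-46 µM) and NPC at 8 points (0.59 nM-46 µM); follow-ups used 11 points.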

[4] = qHTS of pediatric cancer cell lines to identify multiple opportunities for drug repurposing: Confirmatory screen for BT-37 cells (AID 1347117); also: nearly all actives have a fitted effect of over 55% in size
In short: as §1

[5] = qHTS of pediatric cancer cell lines to identify multiple opportunities for drug repurposing: Confirmatory screen for BT-12 cells (AID 1347112); also: nearly all actives have a fitted effect of over 55% in size
In short: as §1

[6] = qHTS of pediatric cancer cell lines to identify multiple opportunities for drug repurposing: Confirmatory screen for NB1643 cells (AID 1347109); also: nearly all actives have a fitted effect of over 45% in size
In short: as §1

[7] = qHTS of pediatric cancer cell lines to identify multiple opportunities for drug repurposing: Confirmatory screen for DAOY cells (AID 1347114); also: nearly all actives have a fitted effect of over 65% in size
In short: (§2)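 Viability measured as metabolically active cells via CellTiter-Glo luminescence following 48 hours of compound exposure, 11-point dilutions in confirmatory testing. 500-1,000 cells/well plated 5 hours before dosing; controls were DMSO and 2.3 µM bortezomib.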

[8] = qHTS of pediatric cancer cell lines to identify multiple opportunities for drug repurposing: Confirmatory screen for SJ-GBM2 cells (AID 1347116); also: nearly all actives have a fitted effect of over 60% in size
In short: as §2

[9] = qHTS of pediatric cancer cell lines to identify multiple opportunities for drug repurposing: Confirmatory screen for LAN-5 cells (AID 1347113); also: nearly all actives have a fitted effect of over 65% in size
In short: as §1

[10] = qHTS of pediatric cancer cell lines to identify multiple opportunities for drug repurposing: Confirmatory screen for SK-N-MC cells (AID 1347111);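 also: cells exposed to compound for 48 h before the readout; nearly all actives have a fitted effect of over 70% in size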
In short: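 Metabolically active cells were quantified by ATP-dependent luminescence (CellTiter-Glo, 15 min at room temperature) following 48 h treatment. Cells had been plated at 500-1,000 per well and settled for 5 h beforehand.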
Potency is read from the fitted curve at half-maximal effect.

| Structure (SMILES) | Potency [1] | Potency [2] | Potency [3] | Potency [4] | Potency [5] | Potency [6] | Potency [7] | Potency [8] | Potency [9] | Potency [10] |
| --- | --- | --- | --- | --- | --- | --- | --- | --- | --- | --- |
| Nc1ccn([C@@H]2O[C@H](CO)[C@@H](O)[C@H]2O)c(=O)n1 | inactive | 0.657 µM (active) | 3.29 µM (active) | 0.329 µM (active) |  |  |  |  |  |  |
| CC1CNc2c(cccc2S(=O)(=O)N[C@@H](CCCN=C(N)N)C(=O)N2CC[C@@H](C)C[C@@H]2C(=O)O)C1 (stereo partly specified) | inactive | inactive | inactive | inactive | inactive |  |  |  |  |  |
| CSc1cccc(Nc2ncc3cc(-c4c(Cl)cccc4Cl)c(=O)n(C)c3n2)c1 | 0.743 µM (active) | 2.08 µM (active) | 2.08 µM (active) | 4.14 µM (active) |  | 2.93 µM (active) | 1.17 µM (active) |  |  |  |
| O=C(c1ccc(F)c(F)c1Nc1ccc(I)cc1F)N1CC(O)([C@H]2CCCCN2)C1 | 18.7 µM (active) | 26.1 µM (active) | inactive |  |  |  |  | inactive |  |  |
| Nc1[nH]nc2nnc(-c3c(-c4ccccc4)nn4ccccc34)cc12 | 5.9 µM (active) | 13.1 µM (active) |  |  |  |  |  |  |  |  |
| CN[C@@H]1CN(c2ccc3c(=O)c(C(=O)O)cn(-c4nccs4)c3n2)C[C@@H]1OC |  | 1.29 µM (active) | 0.811 µM (active) | 2.57 µM (active) | 9.1 µM (active) | 1.82 µM (active) |  | 10.2 µM (active) | 1.82 µM (active) |  |
| CC(C)n1c(C=C[C@H](O)C[C@H](O)CC(=O)O)c(-c2ccc(F)cc2)c2ccccc21 | inactive | 4.65 µM (active) |  | 14.7 µM (active) |  |  |  | 13.1 µM (active) | inactive | 23.3 µM (active) |
| C[C@@H]1[C@H](O)[C@@H](C)C=CC=CC=CC=CC=CC=CC=C[C@H](O[C@@H]2O[C@H](C)[C@H](O)[C@H](N)[C@@H]2O)C[C@@H]2O[C@](O)(C[C@@H](O)C[C@@H](O)[C@H](O)CC[C@@H](O)C[C@@H](O)CC(=O)O[C@H]1C)C[C@H](O)[C@@H]2C(=O)O |  | inactive | inactive | inactive | inactive | inactive |  |  | inactive |  |
| Cc1cnc(-c2cc(N3CCN(C(=O)CCS(C)(=O)=O)CC3)ncc2Cl)c(C)c1 | inactive | inactive | inactive | 29.3 µM (active) | inactive | inactive |  |  | inactive |  |
| CCC(=O)N1CCN(c2ccc(-n3c(=O)ccc4cnc5ccc(-c6cnc7ccccc7c6)cc5c43)cc2C(F)(F)F)CC1 |  | inactive | inactive |  | inactive | inactive | inactive |  | inactive |  |
| Nc1ccc(-c2ccc3ncc4ccc(=O)n(-c5cccc(C(F)(F)F)c5)c4c3c2)cn1 | 0.0264 µM (active) | 0.185 µM (active) | 0.293 µM (active) | 0.117 µM (active) |  | 0.369 µM (active) |  | 0.233 µM (active) | 0.165 µM (active) |  |
| CC[C@H](NC(=O)[C@H](C)NC)C(=O)N1C[C@@H](O)C[C@H]1Cc1c(-c2[nH]c3cc(F)ccc3c2C[C@H]2C[C@H](O)CN2C(=O)[C@H](CC)NC(=O)[C@H](C)NC)[nH]c2cc(F)ccc12 | inactive | 7.37 µM (active) | inactive |  | 18.5 µM (active) |  |  |  |  |  |
| C=C1[C@H](n2cnc3c(=O)[nH]c(N)nc32)C[C@H](O)[C@H]1CO |  | inactive | inactive | inactive | inactive | inactive |  |  | inactive |  |
| O=c1[nH]nc(OCCCc2ccc(Cl)cc2)c(NCc2cccnc2)c1Br | 18.7 µM (active) |  | 13.1 µM (active) |  |  |  | 5.22 µM (active) |  |  |  |
| Cc1cc(CS(=O)(=O)c2ccccc2)cc(OCc2ccc(CN3CCC[C@H]3CO)cc2)c1 | 11.8 µM (active) |  | inactive |  |  | inactive |  | inactive |  |  |
| COC(=O)Nc1ccc(-c2nc(N3CCOCC3)c3cnn(C4CCN(C(=O)OC)CC4)c3n2)cc1 | 1.32 µM (active) | 2.93 µM (active) |  | 3.69 µM (active) |  |  |  |  | 8.27 µM (active) |  |
| CCC[C@H](N[C@@H](C)C(=O)N1[C@@H]2CCCC[C@H]2C[C@H]1C(=O)O)C(=O)OCC | inactive |  | inactive | inactive | inactive | inactive |  | inactive | inactive | inactive |
| CCNC(=O)c1noc(-c2cc(C(C)C)c(O)cc2O)c1-c1ccc(CN2CCOCC2)cc1 | 0.148 µM (active) | 0.0522 µM (active) | 0.293 µM (active) | 0.0827 µM (active) |  | 0.0737 µM (active) |  | 0.208 µM (active) | 0.0522 µM (active) |  |
| CO[C@H]1/C=C\O[C@@]2(C)Oc3c(C)c(O)c4c(O)c(c(C=NN5CCN(C6CCCC6)CC5)c(O)c4c3C2=O)NC(=O)C(C)=CC=C[C@H](C)[C@H](O)[C@@H](C)[C@@H](O)[C@@H](C)[C@H](OC(C)=O)[C@H]1C | 0.148 µM (active) |  |  | 26.1 µM (active) |  | 23.3 µM (active) |  | inactive | inactive |  |
